# Only a selection was taken, and hits are over-represented in it overall.
# VCAM1 TNFa pot: TNF alpha stimulated VCAM1 expression potentiation; HUVEC TNFa-stimulated VCAM-1 immunofluorescence, high-content imaging; scaled per plate to unstimulated/TNFa-only wells; activation, % at 2 µM; actives 0.19% (n = 93,000); AID 808;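 active = activation above the screen mean plus 3 SD, with well images confirming the hit on visual review, cut at about 28% in these data, passing the limit was not always enough; inconclusive = activation above that limit but images do not confirm it; inactive = activation not above that limit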;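 also: signal is the number of cytoplasmic VCAM-1 stained grains per positive cell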
# VCAM1 pot conf: potentiators of TNFa-induced VCAM1 expression, confirmation, imaging, HUVEC, triplicate retest; shares compounds with VCAM1 TNFa pot; HUVEC TNFa-stimulated VCAM-1 immunofluorescence imaging; activation, % at 2 µM; 230 tested, under 10 active; AID 1034;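 active = activation above 30% in triplicate retests at 2 µM, then confirmed by visual review of the well images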;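 also: scaled per plate between unstimulated and TNFa-stimulated DMSO control wells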
# * hit, by the source's call; ? = inconclusive.
SMILES,VCAM1 TNFa pot,others
COCCNC(=O)C(c1ccccc1C)N(C(=O)Cn1nnc2ccccc21)c1cccnc1 (stereo unspecified),-2,
COc1cccc(-c2ccc(-c3noc(-c4cccs4)n3)c(OC)n2)c1,1,
N#Cc1c2c(c(=S)n(-c3ccccc3)c1N)CCCC2,83*,VCAM1 pot conf=-8
COC(=O)C(CC(C)C)NC(=O)c1ccc(F)cc1 (stereo unspecified),8,
Cc1ccc(-c2nn(-c3ccccc3)cc2C2CC(c3cccs3)=NN2C(=O)CCCC(=O)O)cc1 (stereo unspecified),30*,VCAM1 pot conf=-11
O=C(Cn1c(=O)sc2ccccc21)Nc1ccc(S(=O)(=O)N2CCCCC2)cc1,12,
CCCCCc1nnc(NC(=O)Cc2cccs2)s1,1,
CC(=O)OCc1nc2sc3c(c2c(=O)[nH]1)CCCC3,-1,
COc1ccc(Cl)cc1Nc1nc(N)nc(C(F)(F)F)n1,8,
COc1ccc2oc(=O)c(C(=O)N3CCN(c4ccccc4)CC3)cc2c1,83*,VCAM1 pot conf=-9
CCOC(=O)c1cn(CC(=O)Nc2ccc3c(c2)OCCO3)nn1,-4,
CC(NC(=O)C1CCCN(C(=O)N(C)C)C1)c1ccccc1 (stereo unspecified),66*,VCAM1 pot conf=-36
CSc1cc(C)n(-c2ccccc2)c(=S)c1C(C)=O,72*,VCAM1 pot conf=-16
COc1cc(OC)c(C(=O)Nc2ccc(S(=O)(=O)Nc3ncccn3)cc2)cc1OC,-10,
COc1ccc(C(C)(C)C)cc1S(=O)(=O)N1CCN(C)CC1,-93,
Cc1cc(C)n(-c2ccc(C(=O)Oc3ccc4c(c3)OCO4)cc2)n1,23,
OCCN(Cc1ccccc1)Cc1ccc(C(F)(F)F)cc1,-10,
Cc1ccccc1Cn1nnc2c1C(=O)c1ccccc1C2=O,46*,VCAM1 pot conf=-13
S=C(Nc1ccccc1)Nc1cc(Cl)ccc1Oc1ccccc1,2,
COc1ccc(CCC(C)NC2C3CC4CC(C3)CC2C4)cc1 (stereo unspecified),-1,
O=C(Oc1ccc2ccccc2c1)c1ccccc1,4,
O=C(N/N=C/c1cc2c(cc1Cl)OCO2)c1ccccn1,1,
COC(=O)CCCC[C@@H]1SC[C@@H](NC(=O)OC)[C@@H]1NC(=O)OC,-7,
Cc1ccc(NC(=O)C2CCN(S(=O)(=O)c3c(C)[nH]c(=O)[nH]c3=O)CC2)cc1,0,
Cc1ccc(S(=O)(=O)/N=C(\c2ccc(Cl)cc2)N2CCOCC2)cc1,6,
SMILES,VCAM1 TNFa pot,others
Cc1ccc(-n2c(SCc3cc(=O)n4ccsc4n3)nnc2-c2cccnc2)c(C)c1,-2,
Cc1cccc(CCNS(=O)(=O)c2ccc3c(c2)oc(=O)n3C)c1,111*,VCAM1 pot conf=-14
Cc1nnsc1C(=O)Nc1cccc(Cl)c1Cl,1,
CCN(CC)C(=O)CSc1nc(-c2cccs2)cc(-c2cccs2)c1C#N,50*,VCAM1 pot conf=-20
Cc1onc(-c2ccccc2Cl)c1C(=O)Nc1sc2c(c1C(N)=O)CCC(C)C2 (stereo unspecified),6,
CCOC(=O)c1c(-c2cccs2)csc1NC(=O)CCCC(=O)O,8,
O=C1CC(N2CCOCC2)C(=O)N1c1ccc2c(c1)OCO2 (stereo unspecified),11,
CCN1CCN(S(=O)(=O)c2cc(OC)ccc2OC)CC1,64*,VCAM1 pot conf=-4
O=C(CSc1nc2ccccc2[nH]1)c1ccc2c(c1)OCO2,3,
c1cncc(-c2nc(-c3ccc4c(c3)OCO4)cs2)c1,20,
CCNc1nc(NC(C)C)nc(Oc2ccc(OCCOc3ccc(C)cc3)nn2)n1,38*,VCAM1 pot conf=2
Cc1ccc(-n2nnc3c(SCC(=O)N4CCN(c5ccccc5)CC4)ncnc32)cc1,-92,
O=C(CSc1cccs1)Nc1ccc2ccccc2c1,12,
NC(=O)c1oc2ccccc2c1NC(=O)CN1CCCCC1,6,
O=C(COC(=O)c1cccnc1Cl)c1cccc(Cl)c1,-3,
COc1cc(NC(=S)NC(=O)c2ccc(C)cc2C)ccc1NC(=O)c1cccs1,-5,
COc1ccc(C(=O)/C=C(\C)NCc2ccc3c(c2)OCO3)cc1,13,
Cc1nc(Nc2ccccc2)[nH]c(=O)c1CCC(C)C,?,VCAM1 pot conf=3
CC(=O)c1c(C(C)=O)c(C)n(-c2nc(-c3ccccc3)c(C)s2)c1C,-12,
COc1cc(NS(=O)(=O)c2ccc(NC(=O)COc3ccc(C)cc3)cc2)nc(OC)n1,-7,
NC(=O)c1nn(-c2ccccc2)c(=O)cc1O,-19,
O=C(CSc1cccc2cccnc12)OCC(=O)c1ccccc1,-9,
CC1(C)Cc2c(sc(NC(=O)c3ccc(Br)o3)c2C#N)CO1,-2,
O=C(NCC1CCCO1)C1CCC(=O)N1Cc1ccccc1Cl (stereo unspecified),6,
CNc1nc(OCCNC(=O)Nc2ccccc2)nc(N2CCOCC2)n1,0,
SMILES,VCAM1 TNFa pot,others
COc1ccc(C(=O)NCC(=O)n2nc(C)cc2C)cc1OC,22,
C=CCNC(=O)CC(=O)N/N=C/c1ccccc1F,0,
CC(C)(C)NC(=O)C(=O)NNC(=O)C12CC3CC(CC(C3)C1)C2,-5,
C=CCNc1nc(Nc2ccc(OC)cc2)nc(OCC)n1,-6,
COc1ccc(C(=O)NCC(C)(C)SCc2c(C)cc(C)cc2C)cc1,4,
CCc1nnc(NC(=O)c2ccc3c(c2)C(=O)N(CC(C)C)C3=O)s1,-14,
COc1ccc(C2/C(=C(\O)c3cccc(OC)c3)C(=O)C(=O)N2c2ccccn2)cc1 (stereo unspecified),3,
COC(=O)c1cccc(Cn2nnc3ccccc3c2=O)c1,12,
CS(=O)(=O)N(CC(=O)NCc1ccncc1)Cc1ccc(Cl)cc1,-15,
CS(=O)(=O)N(Cc1ccco1)Cc1ccccc1Cl,2,
CCOC(=O)c1ccc(NC(=O)CSc2nnc(COc3ccccc3)n2C)cc1,11,
COC(=O)C(CCSC)NC(=O)CNS(=O)(=O)c1ccc(Cl)cc1 (stereo unspecified),1,
CCOc1ccc(C2/C(=C(/O)c3ccc(OC)cc3)C(=O)C(=O)N2c2cc(C)on2)cc1OC (stereo unspecified),58*,VCAM1 pot conf=-4
Cc1nc(-c2cccnc2)sc1C(N)=O,-4,
Cc1ccc(-c2cc(=O)[nH]c3ccccc23)cc1,18,
COc1cccc(Cn2cnc3c(NS(=O)(=O)c4cccc(Cl)c4Cl)c(C)c(C)cc32)c1,-1,
CCc1nnc(NC(=O)c2ccc(OC)cc2OC)s1,64*,VCAM1 pot conf=-1
Cc1nc2ccccc2n1CCCOc1ccccc1,-62,
COc1cccc(NC(=O)c2ccn(C)n2)c1,-7,
CC(C)c1cc(C(=O)NCc2ccco2)no1,-10,
Cc1cccc(-c2nnc(SCCOc3ccc4c(C)cc(=O)oc4c3)o2)c1,-1,
COc1ccc(-c2cc(C(=O)Nc3cc(C)n(Cc4ccc(Cl)cc4)n3)no2)cc1OC,-52,
CCOc1ccc(Br)cc1S(=O)(=O)Nc1ccccc1N1CCOCC1,92*,VCAM1 pot conf=-16
N#Cc1cc2c(=O)n3ccccc3nc2n(CC2CCCO2)c1=N (stereo unspecified),47*,
Cc1ccccc1C(=O)c1c[nH]c(C(=O)NCC2CCCO2)c1 (stereo unspecified),-11,
SMILES,VCAM1 TNFa pot,others
Cn1c(Cc2ccccc2)nnc1SCC(=O)Nc1ccc2c(c1)OCO2,2,
CCOc1ccccc1CNS(=O)(=O)c1ccc2c(c1)oc(=O)n2C,-8,
COC(=O)c1cc(C#N)c(Oc2ccc(F)cc2)nc1C,-8,
COC(=O)C(NC(=O)c1ccc(C)cc1)(Nc1cccc(C)n1)C(F)(F)F (stereo unspecified),-17,
O=C1CC(c2ccccc2)CN1S(=O)(=O)c1ccccc1 (stereo unspecified),-6,
Cc1cccc(NS(=O)(=O)c2ccc(C)c(C(=O)OCC(=O)Nc3cc(C)on3)c2)c1,-6,

# Source: PubChem
